Screening results from PubChem.
NS1 inh: influenza NS1 inhibition; Potency, µM (top dose mostly 46.1 µM), inactives show at the top dose activity, positive = more growth; hit rate 0.4% among 270,000; further: potency means the concentration at half of the fitted maximal effect; actives are rising curves; nearly all actives have a fitted effect of over 50% in size
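A cell-based growth assay was used: compounds that relieve NS1-induced slow growth of budding yeast raise OD600. Assay medium was yeast nitrogen base with ammonium sulphate and -URA supplement, pH 6.0, with 2% galactose.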
Shiga inhibitor: Shiga toxin inhibition; Vero cells, Shiga toxin protein synthesis inhibition reporter; inhibition, % at 38.7 µM; hit rate 9.2% among 290,000; in the data active means inhibition mostly above about 28%, no sharp cut-off; inactive means mostly below about 43%; further: 0% is about no effect
Pf growth 48h: P. falciparum growth inhibition at 48 hours (one generation); P. falciparum luciferase growth in erythrocytes, 48 h; Potency, µM (highest dose often 28.7 µM), for inactives: at the top dose activity change, negative = inhibition, most hits filed as inhibitors; hit rate 5.9% among 310,000; AID 504832; active means well fitted inhibition curve with a large enough effect; inconclusive means small, poorly fitted or top-dose-only effect, or another doubt; inactive means no such curve, though single readings can be large or run the other way; further: potency means the concentration at half of the fitted maximal effect; on the % scale 0 is the no-effect control and ±100 the full control effect
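Luciferase-expressing P. falciparum in infected erythrocytes (2% hematocrit, 0.1% parasitemia final) in RPMI 1640/0.5% Albumax were exposed to compound for 48 hours at 37 C, 5% CO2; growth read as luminescence.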
Cycloheximide cs: counter-screen hit for Shiga toxin inhibitors, cycloheximide; cell reporter, cycloheximide protein synthesis inhibition counterscreen; max response, %; hit rate 12% among 300,000; in the data active means max response mostly above about 13%, no sharp cut-off; inactive means mostly below about 14%; further: read at 38.3 µM for the half of the compounds with a filed dose; 0% is about no effect
SARS PLpro yeast: inhibitors of SARS-CoV papain-like protease in yeast | hit rate 0.19% among 330,000 | S. cerevisiae expressing SARS-CoV PLpro, growth rescue | Potency, µM (doses to about 32.9 µM), for inactives: at the top dose activity, positive = growth rescue, hits mostly activators; further: potency means the concentration at half of the fitted maximal effect; 0% is about no effect; nearly all actives have a fitted effect of over 55% in size
Pf growth 96h: inhibits malaria parasite growth, 96 h | hit rate 6.9% among 320,000 | Potency, µM (top dose mostly 28.7 µM), without a hit: at the highest dose activity change, negative = inhibition, usual class: inhibitors | P. falciparum luciferase reporter growth, 96 h; active means well fitted inhibition curve with a large enough effect; inconclusive means small, poorly fitted or top-dose-only effect, or another doubt; inactive means no such curve, though single readings can be large or run the other way; further: potency means the concentration at half of the fitted maximal effect; on the % scale 0 is the no-effect control and ±100 the full control effect
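P. falciparum expressing integrated firefly luciferase, in erythrocytes at 2% hematocrit, 0.05% parasitemia, incubated with compounds 96 h at 37 C, 5% CO2. Growth inhibition read as loss of luminescence; two-generation exposure targets delayed-death apicoplast inhibitors.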
* marks the source's active call; other numbers are inactive results; [ ] = remark or other dose. Hits are enriched below; roughly 21% of the tested compounds scored in any of these assays. Unless noted, the call rests on the fitted dose curve.

COCCn1nnnc1CN(CCc1ccccc1)Cc1cc2ccc(C)cc2[nH]c1=O was read as NS1 inh -13.3%, Shiga inhibitor -4.8, Pf growth 48h inconclusive, Cycloheximide cs -3.4, SARS PLpro yeast 7.2% and Pf growth 96h 10.4µM*.
Cc1ccccc1NC(=O)c1cc2ccccc2o1 was read as NS1 inh -17.1%, Pf growth 48h 179.4%, Cycloheximide cs 37.0*, SARS PLpro yeast 0.4% and Pf growth 96h 10.4µM*.
Screening CCC1CCCCN1S(=O)(=O)c1ccc(C(=O)Nc2nnc(C3=COCCO3)o2)cc1 (configuration not stated) returned NS1 inh -23.1%, Shiga inhibitor -5.0, Pf growth 48h -11.0%, Cycloheximide cs -2.8, SARS PLpro yeast inconclusive and Pf growth 96h inconclusive.
`O=C(CN1CCOCC1)N/N=C/c1cccc2ccccc12` gave NS1 inh 10.9%, Shiga inhibitor -5.6, Pf growth 48h 18.9%, Cycloheximide cs -2.9, SARS PLpro yeast 6.2% and Pf growth 96h 12.9%.
Screening C/C(CC(=O)Nc1c(C)cc(C)cc1C)=N\NC(=O)OC(C)(C)C returned NS1 inh 16.5%, Shiga inhibitor 79.0*, Pf growth 48h -15.1%, Cycloheximide cs 24.7*, SARS PLpro yeast 9.1% and Pf growth 96h inconclusive.
`Oc1ccc(Cl)cc1CN1CCN(Cc2ccccc2)CC1` gave NS1 inh -14.1%, Shiga inhibitor 14.3, Pf growth 48h 1.47µM*, Cycloheximide cs -1.5 and SARS PLpro yeast 0.2%.
For CC(=O)c1cccc(NC(=O)CC2S/C(=N/N=C3CCCCCC3)NC2=O)c1 (configuration not stated) the results were NS1 inh 17.2%, Shiga inhibitor 7.5, Pf growth 48h 0.7%, Cycloheximide cs -3.4, SARS PLpro yeast -11.0% and Pf growth 96h 17.1%.
`COc1ccc(/C=C/C(=O)c2ccc3c(c2)OCO3)cc1OC` gave Pf growth 48h 16.5%, SARS PLpro yeast 4.1% and Pf growth 96h -1.9%.
For COc1cc2c(cc1OC)[C@@H]1O[C@](c3ccsc3)(C2)Oc2cc(C)n(-c3ccccc3)c(=O)c21 the results were NS1 inh -1.1%, Shiga inhibitor inactive, Pf growth 48h 2.2%[5.75 µM], Cycloheximide cs -1.4, SARS PLpro yeast -1.0%[6.58 µM] and Pf growth 96h 1.51µM*.
`CC(=O)c1cnc2cc(-c3ccccc3)nn2c1C` gave NS1 inh inconclusive, Shiga inhibitor 57.3*, Pf growth 48h 232.5%, Cycloheximide cs 43.3*, SARS PLpro yeast -6.1% and Pf growth 96h inconclusive.
For Cc1cnc(C(=O)Nc2ccc(C(C)C)cc2)cn1 the results were Shiga inhibitor 133.5*, Pf growth 48h 338.5%, Cycloheximide cs 46.4*, SARS PLpro yeast -3.1% and Pf growth 96h 420.1%.
O=C(Cn1cnc2ccccc2c1=O)N1CCN(Cc2ccc3c(c2)OCO3)CC1 was read as NS1 inh 4.3%, Shiga inhibitor -11.9, Cycloheximide cs -4.3, SARS PLpro yeast -3.3% and Pf growth 96h inconclusive.
For O=C(c1ccccc1)c1ccc(CN2C(=O)c3ccccc3C2=O)o1 the results were NS1 inh -31.6%, Shiga inhibitor -5.3, Pf growth 48h 3.8%, Cycloheximide cs 8.1, SARS PLpro yeast -4.7% and Pf growth 96h 7.5%.
Screening O=Cc1cn(-c2ccccc2)nc1-c1ccc(F)cc1 returned NS1 inh -3.5%, Shiga inhibitor 16.1, Pf growth 48h 30.2%, Cycloheximide cs active, SARS PLpro yeast 4.1% and Pf growth 96h inconclusive.
`COc1ccc(-c2cc(C(=O)N3CCN(c4ccccc4)CC3)no2)cc1` gave NS1 inh -29.8%, Shiga inhibitor 93.3*, Pf growth 48h 130.7%, Cycloheximide cs 37.0*, SARS PLpro yeast -3.3% and Pf growth 96h 2.6%.
For Cc1cccc(OCC(=O)N2CCN(C(=O)Cc3ccccc3)CC2)c1 the results were NS1 inh -18.8%, Shiga inhibitor -8.3, Pf growth 48h 11.3%, Cycloheximide cs 1.4, SARS PLpro yeast -0.5% and Pf growth 96h 27.6%.
For CCCCNC(=O)[C@H]1C[C@H]1[C@@H](O)[C@H](CO)NC(=O)[C@H](Cc1ccccc1)NC(=O)OC(C)(C)C the results were NS1 inh -7.1%, Shiga inhibitor -2.0, Pf growth 48h -0.6%, Cycloheximide cs 2.0, SARS PLpro yeast -4.0% and Pf growth 96h 55.1%.
Screening COc1ccc(N2CCN(C(=O)CCCOc3cc(=O)n(C)c4ccccc34)CC2)cc1 returned NS1 inh -10.4%, Shiga inhibitor -26.5, Pf growth 48h inconclusive, Cycloheximide cs 1.0, SARS PLpro yeast 6.6% and Pf growth 96h 11.7µM*.
For CC(=O)OCC(=O)[C@@]1(OC(C)=O)[C@@H](C)C[C@H]2[C@@H]3C[C@H](F)C4=CC(=O)C=C[C@]4(C)[C@@]3(F)[C@@H](O)C[C@@]21C the results were NS1 inh -11.3%, Shiga inhibitor -1.6, Pf growth 48h inconclusive, Cycloheximide cs -3.0, SARS PLpro yeast 0.4% and Pf growth 96h inconclusive.
For O=C(CSc1ccccc1)Nc1ccc(Cl)c(S(=O)(=O)N2CCOCC2)c1 the results were SARS PLpro yeast 2.7%.
`CCC(=O)O[C@]1(C(=O)CCl)[C@@H](C)C[C@H]2[C@@H]3CCC4=CC(=O)C=C[C@]4(C)[C@@]3(F)[C@@H](O)C[C@@]21C` gave NS1 inh -32.0%, Shiga inhibitor 4.4, Pf growth 48h 4.65µM*, Cycloheximide cs 7.0, SARS PLpro yeast 0.1% and Pf growth 96h 4.15µM*.
Screening COC(=O)C1C(=O)C2=C(CC1C)NC(C)=C(C(=O)OCc1ccc(OC)cc1)C2c1ccc(C)o1 (configuration not stated) returned NS1 inh -44.7%, Shiga inhibitor 2.8, Pf growth 48h inconclusive, Cycloheximide cs -1.6, SARS PLpro yeast -0.3% and Pf growth 96h inconclusive.
For Cc1cccc(OCc2nnc(SCC(=O)c3c(N)n(C4CC4)c(=O)[nH]c3=O)o2)c1 the results were Pf growth 48h -10.2%, SARS PLpro yeast -5.8% and Pf growth 96h inconclusive.
For CC1(C)Cc2c(c(N3CCCC3)nc3sc(C(=O)Nc4ccccc4)c(N)c23)CO1 the results were NS1 inh 23.4%, Shiga inhibitor 79.7*, Pf growth 48h 14.7µM*, Cycloheximide cs 40.6*, SARS PLpro yeast -3.8% and Pf growth 96h 13.1µM*.
O=C(CCCOc1ccccc1)Nc1nccs1 was read as NS1 inh -5.8%, Shiga inhibitor 31.2, Pf growth 48h inconclusive, Cycloheximide cs 9.7, SARS PLpro yeast 9.4% and Pf growth 96h inconclusive.
`COc1ccccc1CC(=O)Nc1cccc(S(=O)(=O)N2CCOCC2)c1` gave NS1 inh 13.0%, Shiga inhibitor 22.9, Pf growth 48h -42.9%, Cycloheximide cs 10.4, SARS PLpro yeast 3.2% and Pf growth 96h inconclusive.
For Cc1cc(-c2nnc(-c3cc4ccccc4oc3=O)o2)c(C)n1-c1ccccc1 the results were NS1 inh 9.2%, Shiga inhibitor 35.6, Pf growth 48h inconclusive, Cycloheximide cs 31.7*, SARS PLpro yeast 2.8% and Pf growth 96h inconclusive.
`COc1ccc(Cl)cc1NC(=O)CC1S/C(=N/N=C2CCCCCC2)NC1=O` (configuration not stated) gave NS1 inh inconclusive, Shiga inhibitor 7.1, Pf growth 48h inconclusive, Cycloheximide cs 6.7, SARS PLpro yeast -2.7% and Pf growth 96h 13.1µM*.
